High-throughput results: PubChem BioAssay, Paczesny and Yang Labs, IUPUI and University of Michigan
ST2 inh: blocks human ST2 binding to IL-33; AlphaLISA ST2-Fc/biotin-IL-33 interaction, 1 h; inhibition, % for hits at 17 µM; Q01638; hit rate 2.3% among 78,000; AID 1259354; in the data active means inhibition above about 30%
Target sequence (Q01638 whole entry, looked up): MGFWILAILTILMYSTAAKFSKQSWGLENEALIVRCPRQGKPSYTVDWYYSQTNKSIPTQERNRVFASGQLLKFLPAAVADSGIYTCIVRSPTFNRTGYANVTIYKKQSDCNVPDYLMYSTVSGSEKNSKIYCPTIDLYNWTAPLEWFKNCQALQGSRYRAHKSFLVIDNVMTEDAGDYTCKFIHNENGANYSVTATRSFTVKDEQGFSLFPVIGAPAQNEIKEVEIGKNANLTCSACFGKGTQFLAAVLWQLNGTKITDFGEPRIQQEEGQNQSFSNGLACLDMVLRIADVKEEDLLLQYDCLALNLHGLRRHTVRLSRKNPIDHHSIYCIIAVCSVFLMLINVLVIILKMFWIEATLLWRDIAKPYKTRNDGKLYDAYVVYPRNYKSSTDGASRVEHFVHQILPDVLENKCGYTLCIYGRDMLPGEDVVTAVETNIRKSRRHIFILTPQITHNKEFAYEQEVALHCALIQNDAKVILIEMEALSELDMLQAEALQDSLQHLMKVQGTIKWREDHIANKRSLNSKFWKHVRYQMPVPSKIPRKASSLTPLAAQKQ
Numbers without * were called inactive; i = inactive; ! = a repeat was not active. Shown is part of a subset that was picked to be rich in hits.

SMILES	ST2 inh
COc1ccc(/C=C/C(=O)Nc2ccc3nc(N4CCN(C)CC4)cc(C)c3c2)cc1OC	i
COc1ccc(OCCOc2cccc(C=O)c2)cc1	i
Cn1cc(C(c2ccc([N+](=O)[O-])o2)c2cn(C)c3ccccc23)c2ccccc21	41%*
O=C(CCS(=O)(=O)c1ccc(Br)s1)NCCc1ccccc1Cl	i
Cc1cc(=O)oc2cc(Cl)c(OC(=O)c3ccccc3)cc12	i
COc1cc(N2C(=O)c3c(C)nc4ccccc4c3C2=O)cc(OC)c1OC	i
CC(=O)Nc1ccc(NC2=CC(=NS(=O)(=O)c3ccc(C)cc3)c3ccccc3C2=O)cc1	48%*
COC(=O)C(NS(=O)(=O)c1ccc2ccccc2c1)C(O)c1ccccc1 (stereo not given)	i
O=C(c1ccc(-c2ccc(-c3ccn[nH]3)cc2)o1)N1CCOCC1	i
COc1cccc(N2COc3cc(C)c(Cl)c(C)c3C2)c1	i
COc1cccc(CCc2ccccc2C(=O)N2CCCC(O)(CO)C2)c1 (stereo not given)	i
COc1cccc(N2C(=O)Nc3ccccc3C2(O)C(=O)NCc2ccco2)c1 (stereo not given)	i
c1ccc(CCn2c3ccccc3c3nnc(SCCN4CCOCC4)nc32)cc1	i
Cc1ccccc1CC1SC(=Nc2ccccc2)NC1=O (stereo not given)	i
CCCOc1ccc(NC(=O)c2ccc(OC)cc2)cc1	i
CCOc1ccc(-c2nc3s/c(=C\c4ccc(F)cc4)c(=O)n3n2)cc1	i
O=C(O)c1cccnc1CN1CCN(c2nsc3ccccc23)CC1	i
CCOc1ccccc1NC(=O)c1c(-c2ccccc2Cl)noc1C	i
O=C(Cn1nc(-c2ccccc2)ccc1=O)NCCN1CCC(Cc2ccccc2)CC1	i
CCN1C(=O)/C(=C2\SC(N)=NC2=O)c2cc(Br)ccc21	i
CCc1nccc(CN2CCC(c3n[nH]c(=O)n3-c3ccccc3)CC2)n1	i
Cc1ccc(C(=O)/C=C/C=C/C=C/N(C)C)o1	39%*
CCOc1ccc(C2CC(=O)N3CN(Cc4ccccc4)CSC3=C2C#N)cc1 (stereo not given)	i
Cc1ccc(OCc2occc2C(=O)N2CC[C@H](CO)[C@@H](O)C2)cc1	i
CSc1ccc(C(Nc2ccccn2)c2ccc3cccnc3c2O)cc1 (stereo not given)	33%*
SMILES	ST2 inh
CC(c1cccs1)N(C)Cc1nc(C(c2ccccc2)c2ccccc2)no1 (stereo not given)	i
Cc1ccc(NC2=CC(=NS(=O)(=O)c3cccs3)c3ccccc3C2=O)c(C)c1	89%*
CC(=O)Nc1ccc(NC(=O)c2ccc(=O)n(Cc3ccc(Cl)cc3)c2)cc1	i
c1ccc(CCc2nc(CCn3nnc(-c4ccccc4)n3)n[nH]2)cc1	i
CCCN(CCO)Cc1ccc(C(C)C)cc1	i
O=C(Cc1cccs1)N1CCc2c(cc(-c3ccccc3F)c(=O)n2Cc2ccncc2)C1	i
CC1CCN(C(=O)COc2ccc3c(c2)C(=O)CC(C)(C)O3)CC1	i
O=C(O)c1cccc(NC(=O)C(c2ccccc2)c2ccccc2)c1	i
COC(=NS(=O)(=O)c1ccc(Cl)cc1)c1ccccc1	i
COc1ccc(OC)c(S(=O)(=O)N(C)C2CCCCC2)c1	i
CC(C)N1CCC(NCc2cccnc2N(C)Cc2ccccc2)CC1	i
Cc1ccc(-c2cncc(C(=O)N3CCCCC3)n2)c(-n2cccn2)c1	i
COc1cc([N+](=O)[O-])ccc1NC(=O)C(c1ccccc1)c1ccccc1	i
N#C/C(=C\c1ccco1)c1nc(-c2cc3cc(Br)ccc3oc2=O)cs1	i
N#Cc1c(-c2ccccc2)c(C#N)c2nc3ccccc3n2c1N	32%*
c1ccc(OCCCN2CCOCC2)cc1	i
Cc1[nH]c2ccccc2c1C(C[N+](=O)[O-])c1ccco1 (stereo not given)	36%*
COc1ccccc1NC(=O)C(Cc1ccccc1)N1C(=O)c2ccccc2C1=O (stereo not given)	i
COc1ccc(-n2c(=O)[nH]c3cc(C(=O)O)ccc3c2=O)cc1OC	i
Cc1onc(-c2ccccc2Cl)c1C(=O)Nc1sc2c(c1C#N)CCC(C)C2 (stereo not given)	i
O=C(CSc1ncnc2sc3c(c12)CCC3)c1ccc(F)cc1	i
CCCCN1C(=O)/C(=c2\sc3nc(-c4ccc(OC)cc4)nn3c2=O)c2ccccc21	i
CCc1ccc(S(=O)(=O)N2CCSC2c2cc(OC)ccc2OC)cc1 (stereo not given)	i
Cc1ccc(-c2csc(NC(=O)c3cc(=O)c4ccccc4o3)n2)c(C)c1	i
Cc1csc2ncc(C(=O)Nc3ccccc3)c(=O)n12	i
SMILES	ST2 inh
O=C(Nc1ccc(Oc2ccccc2)cc1)c1ccc2c(c1)OCO2	i
Nc1ccc2nc3c(=O)[nH]c(=O)[nH]c3nc2c1	53%*
Cc1cc(OCC(=O)N2CCc3ccccc3C2)ccc1Cl	i
CCOC(=O)C1CCCN(C(=O)c2cn(CC(C)C)c(=O)c3cc(OC)c(OC)cc23)C1 (stereo not given)	i
O=C(/C=C(/c1ccccc1)N1CCCCC1)c1ccc([N+](=O)[O-])cc1	38%*
Cc1nnc(Nc2ccc(Br)cc2)[nH]c1=O	i
Cc1nc2c3c(-c4ccccc4)nc(N4CCC(C)CC4)nc3nn2c(C)c1CCC(=O)O	i
Cc1ccnc(NC(=O)C2CC(=O)N(c3ccc(F)cc3)C2)c1 (stereo not given)	i
Cc1cnc(N2CCc3sccc3C2)nc1-c1cnn(C)c1	i
Nc1nc2ccc(Oc3ccc4nc(N)sc4c3)cc2s1	i
CN(C)c1ccc(/C=C2\N=C(c3ccc([N+](=O)[O-])cc3)OC2=O)cc1	i
CSc1cccc(NS(=O)(=O)c2ccc3[nH]cc(C(=O)N(C)CCC#N)c(=O)c3c2)c1	i
CCOc1ccc(C2=C(CN3CCOCC3)C(c3ccccc3)c3ccccc3O2)cc1 (stereo not given)	31%*
CC1(C2CCC(=O)O2)CC(=O)c2c(O)cc(CO)cc2O1 (stereo not given)	30%*
CCOc1ccc(C2=C(CN(C)C)C(c3ccc(F)cc3)c3ccccc3O2)cc1 (stereo not given)	40%*
CCOc1ccc(/C=C(\C#N)c2nc(-c3ccc(OCC)cc3)cs2)cc1	33%*
CCOC(=O)N1CCC(NC(=O)C2CCC(=O)N(C3CCCCCC3)C2)CC1 (stereo not given)	i
CCOc1ccc(N=C2SC(C(=O)Nc3ccccc3F)CC(=O)N2C)cc1 (stereo not given)	i
COc1ccc(N2C(=O)c3ccc(Oc4cccc(N)c4)cc3C2=O)cc1	i
Brc1cnc2nc(COc3ccccc3)[nH]c2c1	35%*
O=C1C(=Nc2cccc(F)c2)c2ccccc2N1CN1CCN(c2ccccc2)CC1	i
COc1ccc(OC)c(C(=O)N(Cc2ccc(OCc3ccccn3)cc2)[C@H]2CCCCNC2=O)c1	i
O=C(c1ccc(Cl)cc1Cl)N1CCCC1	i
COc1ccc(N=Cc2c(O)c([N+](=O)[O-])cc3oc4c(c23)CCCC4)cc1	i
Cc1c(Cl)c(C)c([N+](=O)[O-])c(O)c1C=Nc1ccc(F)cc1	i
COc1ccc(/C=C2\N=C(c3cccc([N+](=O)[O-])c3)OC2=O)cc1	i
